# A number with no mark means an inactive call.
# How the values were obtained:
# Assay in all cases: log2 ratio of Biotin-Ahx-Ub-VS probe labelling (fragment/DMSO); higher = less target engagement (more negative = stronger competition), active = hit call of the paper (q ≤ 0.05, log2 ratio ≤ -1)
# Conditions in all cases: compound concentration: 200 uM; treatment time: 3 h
# OTUD6B = target: T1, OTUD6B (UniProt Q8N6M0)
# T1 sequence (whole entry): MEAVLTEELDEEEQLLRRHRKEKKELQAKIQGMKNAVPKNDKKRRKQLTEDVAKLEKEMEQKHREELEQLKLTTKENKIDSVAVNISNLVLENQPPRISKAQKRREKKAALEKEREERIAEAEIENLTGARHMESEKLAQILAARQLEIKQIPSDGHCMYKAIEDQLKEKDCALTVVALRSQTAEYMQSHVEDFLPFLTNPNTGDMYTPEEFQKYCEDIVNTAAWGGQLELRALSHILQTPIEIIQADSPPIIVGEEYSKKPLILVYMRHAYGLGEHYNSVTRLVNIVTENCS
# Outline: (§1)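 Triplicate samples of HEK293T lysate, 495 µg each, received fragment at 200 µM or vehicle for 3 h, followed by Biotin-Ahx-Ub-VS (0.5 µM final) for 1 h. After NeutrAvidin enrichment of labelled DUBs and LysC/trypsin digestion, peptides were run by diaPASEF LC-MS/MS. The values are average log2 fragment/vehicle ratios from global-median-normalised Spectronaut label-free quantities, tested by unpaired t-test on proteins having ≥2 unique peptides.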
# OTUD7B = target: T2, OTUD7B (UniProt Q6GQQ9)
# T2 sequence (whole entry): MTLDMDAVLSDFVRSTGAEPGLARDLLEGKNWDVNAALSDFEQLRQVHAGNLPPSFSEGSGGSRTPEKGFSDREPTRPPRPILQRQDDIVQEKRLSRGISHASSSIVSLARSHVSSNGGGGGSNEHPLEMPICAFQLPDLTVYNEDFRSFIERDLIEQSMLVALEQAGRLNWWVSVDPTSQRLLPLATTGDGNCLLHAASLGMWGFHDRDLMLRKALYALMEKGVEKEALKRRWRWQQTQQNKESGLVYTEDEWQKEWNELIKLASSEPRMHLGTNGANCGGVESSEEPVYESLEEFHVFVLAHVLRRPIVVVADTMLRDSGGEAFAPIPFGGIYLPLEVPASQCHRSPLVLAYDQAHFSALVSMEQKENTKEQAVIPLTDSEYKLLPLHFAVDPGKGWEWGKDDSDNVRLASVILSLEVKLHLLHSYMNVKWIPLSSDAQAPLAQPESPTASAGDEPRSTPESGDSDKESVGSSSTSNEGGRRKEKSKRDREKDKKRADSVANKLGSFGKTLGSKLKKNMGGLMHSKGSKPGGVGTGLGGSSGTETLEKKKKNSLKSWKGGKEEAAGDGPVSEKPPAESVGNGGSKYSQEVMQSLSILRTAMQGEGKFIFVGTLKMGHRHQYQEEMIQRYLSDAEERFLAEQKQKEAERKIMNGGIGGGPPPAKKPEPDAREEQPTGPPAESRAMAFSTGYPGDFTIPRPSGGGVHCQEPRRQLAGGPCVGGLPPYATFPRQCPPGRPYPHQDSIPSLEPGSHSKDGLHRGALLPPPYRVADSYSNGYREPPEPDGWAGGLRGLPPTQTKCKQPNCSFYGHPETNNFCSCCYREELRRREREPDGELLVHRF
# Outline: as §1
# PRPF8 = PRPF8 (UniProt Q6P2Q9)
# Outline: as §1
# PSMD7 = target: T3, PSMD7 (UniProt P51665)
# T3 sequence (whole entry): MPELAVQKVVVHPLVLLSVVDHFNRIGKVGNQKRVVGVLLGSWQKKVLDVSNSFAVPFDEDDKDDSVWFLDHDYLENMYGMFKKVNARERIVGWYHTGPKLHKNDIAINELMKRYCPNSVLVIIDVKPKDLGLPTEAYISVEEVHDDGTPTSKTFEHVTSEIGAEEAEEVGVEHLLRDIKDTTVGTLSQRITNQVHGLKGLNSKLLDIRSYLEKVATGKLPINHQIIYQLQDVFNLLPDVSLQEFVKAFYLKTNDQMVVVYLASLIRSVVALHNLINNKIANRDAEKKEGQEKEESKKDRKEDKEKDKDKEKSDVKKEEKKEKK
# Outline: as §1
# UCHL1 = UCHL1 (UniProt P09936)
# Outline: as §1
# UCHL3 = target: T4, UCHL3 (UniProt P15374)
# T4 sequence (whole entry): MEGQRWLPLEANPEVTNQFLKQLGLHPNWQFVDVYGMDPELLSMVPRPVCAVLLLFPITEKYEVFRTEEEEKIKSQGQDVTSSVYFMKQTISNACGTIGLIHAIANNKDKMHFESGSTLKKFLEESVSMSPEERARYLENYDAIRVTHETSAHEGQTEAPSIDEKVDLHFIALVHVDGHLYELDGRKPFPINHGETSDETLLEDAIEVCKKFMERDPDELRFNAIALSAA
# Outline: as §1
# UCHL5 = target: T5, UCHL5 (UniProt Q9Y5K5)
# T5 sequence (whole entry): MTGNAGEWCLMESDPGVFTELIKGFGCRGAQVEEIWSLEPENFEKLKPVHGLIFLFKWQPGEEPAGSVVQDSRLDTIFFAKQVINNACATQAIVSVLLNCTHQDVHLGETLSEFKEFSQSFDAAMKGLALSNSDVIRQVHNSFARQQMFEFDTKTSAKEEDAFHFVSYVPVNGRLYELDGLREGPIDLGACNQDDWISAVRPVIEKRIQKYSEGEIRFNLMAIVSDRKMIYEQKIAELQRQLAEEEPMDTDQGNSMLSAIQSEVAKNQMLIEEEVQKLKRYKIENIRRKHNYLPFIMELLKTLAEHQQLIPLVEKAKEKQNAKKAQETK
# Outline: as §1
# USP10 = USP10 (UniProt Q14694)
# Outline: as §1
# USP15 = target: T6, USP15 (UniProt Q9Y4E8)
# T6 sequence (whole entry): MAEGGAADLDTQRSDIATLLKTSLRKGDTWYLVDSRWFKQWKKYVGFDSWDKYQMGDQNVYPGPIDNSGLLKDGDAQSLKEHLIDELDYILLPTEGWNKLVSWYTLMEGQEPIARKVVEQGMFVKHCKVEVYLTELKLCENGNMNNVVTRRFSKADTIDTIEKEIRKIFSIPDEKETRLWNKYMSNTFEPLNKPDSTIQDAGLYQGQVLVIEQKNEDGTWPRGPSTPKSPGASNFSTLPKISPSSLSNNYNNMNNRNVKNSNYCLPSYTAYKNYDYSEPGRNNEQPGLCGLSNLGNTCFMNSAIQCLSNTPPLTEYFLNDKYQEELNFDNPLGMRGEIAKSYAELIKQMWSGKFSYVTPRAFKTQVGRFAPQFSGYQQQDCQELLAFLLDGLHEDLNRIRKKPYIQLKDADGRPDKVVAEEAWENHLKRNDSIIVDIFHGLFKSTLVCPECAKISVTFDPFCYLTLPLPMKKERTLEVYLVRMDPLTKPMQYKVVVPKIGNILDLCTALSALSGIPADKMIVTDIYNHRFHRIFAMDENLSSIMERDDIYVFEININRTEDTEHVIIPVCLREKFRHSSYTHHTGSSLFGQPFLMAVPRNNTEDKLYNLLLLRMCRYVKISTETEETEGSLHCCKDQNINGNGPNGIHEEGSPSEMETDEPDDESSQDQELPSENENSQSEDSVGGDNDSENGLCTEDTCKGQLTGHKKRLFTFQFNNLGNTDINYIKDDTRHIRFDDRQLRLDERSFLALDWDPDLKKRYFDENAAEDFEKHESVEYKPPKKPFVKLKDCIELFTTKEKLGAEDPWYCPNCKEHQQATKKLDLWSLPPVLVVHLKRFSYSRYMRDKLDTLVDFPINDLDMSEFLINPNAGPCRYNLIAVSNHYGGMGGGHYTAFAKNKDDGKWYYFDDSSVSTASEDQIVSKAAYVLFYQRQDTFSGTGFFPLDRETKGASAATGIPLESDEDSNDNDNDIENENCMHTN
# Outline: as §1
# USP16 = USP16 (UniProt Q9Y5T5)
# Outline: as §1
# Sequence of USP10 (Q14694 whole entry): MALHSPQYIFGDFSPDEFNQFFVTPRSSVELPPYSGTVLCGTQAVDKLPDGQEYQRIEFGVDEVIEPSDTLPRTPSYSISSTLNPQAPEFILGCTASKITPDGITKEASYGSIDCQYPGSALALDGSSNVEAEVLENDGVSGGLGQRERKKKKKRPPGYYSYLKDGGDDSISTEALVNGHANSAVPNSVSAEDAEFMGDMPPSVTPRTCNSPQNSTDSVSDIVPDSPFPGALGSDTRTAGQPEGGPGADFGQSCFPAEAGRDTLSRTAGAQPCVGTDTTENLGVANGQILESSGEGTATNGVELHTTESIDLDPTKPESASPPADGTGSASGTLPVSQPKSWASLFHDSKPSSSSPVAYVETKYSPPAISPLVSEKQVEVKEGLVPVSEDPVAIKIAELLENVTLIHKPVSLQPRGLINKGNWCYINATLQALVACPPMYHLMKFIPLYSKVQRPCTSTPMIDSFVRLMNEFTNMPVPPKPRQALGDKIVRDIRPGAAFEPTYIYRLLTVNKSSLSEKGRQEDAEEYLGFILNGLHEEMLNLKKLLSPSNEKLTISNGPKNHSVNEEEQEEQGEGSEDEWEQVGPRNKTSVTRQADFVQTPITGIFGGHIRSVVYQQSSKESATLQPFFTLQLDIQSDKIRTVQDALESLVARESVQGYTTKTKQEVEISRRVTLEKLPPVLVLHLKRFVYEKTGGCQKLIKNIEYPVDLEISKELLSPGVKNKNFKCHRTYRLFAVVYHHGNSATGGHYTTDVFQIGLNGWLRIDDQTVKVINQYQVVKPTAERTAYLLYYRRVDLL
# Sequence of UCHL1 (P09936 whole entry, looked up): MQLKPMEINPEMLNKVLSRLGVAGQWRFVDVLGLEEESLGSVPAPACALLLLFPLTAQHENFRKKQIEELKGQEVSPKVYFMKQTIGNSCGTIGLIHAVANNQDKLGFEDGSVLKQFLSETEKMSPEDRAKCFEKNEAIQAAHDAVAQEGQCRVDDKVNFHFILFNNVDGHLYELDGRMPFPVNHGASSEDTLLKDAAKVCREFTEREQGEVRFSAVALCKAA
# Sequence of USP16 (Q9Y5T5 whole entry, looked up): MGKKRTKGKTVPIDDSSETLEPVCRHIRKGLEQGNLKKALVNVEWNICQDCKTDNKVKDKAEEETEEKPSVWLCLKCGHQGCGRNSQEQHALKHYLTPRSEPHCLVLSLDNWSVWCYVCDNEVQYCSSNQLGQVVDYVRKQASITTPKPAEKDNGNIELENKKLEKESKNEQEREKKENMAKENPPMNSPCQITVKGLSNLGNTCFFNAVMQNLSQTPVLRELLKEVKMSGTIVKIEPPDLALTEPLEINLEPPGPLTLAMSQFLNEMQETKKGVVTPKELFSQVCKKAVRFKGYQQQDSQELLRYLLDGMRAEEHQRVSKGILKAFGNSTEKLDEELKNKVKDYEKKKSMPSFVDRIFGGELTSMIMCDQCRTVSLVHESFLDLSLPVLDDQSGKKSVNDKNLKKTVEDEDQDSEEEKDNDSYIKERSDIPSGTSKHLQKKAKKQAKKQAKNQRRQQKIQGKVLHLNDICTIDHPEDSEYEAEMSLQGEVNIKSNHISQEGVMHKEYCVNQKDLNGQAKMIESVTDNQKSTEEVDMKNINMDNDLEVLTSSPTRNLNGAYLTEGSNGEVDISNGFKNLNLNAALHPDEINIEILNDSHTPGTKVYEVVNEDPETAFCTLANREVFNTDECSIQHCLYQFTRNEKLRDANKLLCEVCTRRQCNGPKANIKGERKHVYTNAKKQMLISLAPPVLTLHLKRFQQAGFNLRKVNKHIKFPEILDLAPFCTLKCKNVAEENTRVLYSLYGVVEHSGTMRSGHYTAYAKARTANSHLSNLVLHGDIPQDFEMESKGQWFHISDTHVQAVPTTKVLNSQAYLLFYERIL
smiles,measurement,setting,value
O=C(CCl)N1CC=C(c2c[nH]c3ccccc23)CC1,log2 ratio of Biotin-Ahx-Ub-VS probe labelling,OTUD6B,-0.33
same,log2 ratio of Biotin-Ahx-Ub-VS probe labelling,OTUD7B,-0.605
same,log2 ratio of Biotin-Ahx-Ub-VS probe labelling,PRPF8,0.0222
same,log2 ratio of Biotin-Ahx-Ub-VS probe labelling,PSMD7,0.00731
same,log2 ratio of Biotin-Ahx-Ub-VS probe labelling,UCHL1,-1.12 (active)
same,log2 ratio of Biotin-Ahx-Ub-VS probe labelling,UCHL3,0.00279
same,log2 ratio of Biotin-Ahx-Ub-VS probe labelling,UCHL5,-0.387
same,log2 ratio of Biotin-Ahx-Ub-VS probe labelling,USP10,-0.299
same,log2 ratio of Biotin-Ahx-Ub-VS probe labelling,USP15,-1.46 (active)
same,log2 ratio of Biotin-Ahx-Ub-VS probe labelling,USP16,0.156
